{"source": "PubChem BioAssay AID493168", "about": "(National Center for Advancing Translational Sciences (NCATS), 2011)", "note": "Records with an inconclusive call do not appear. Unmarked numbers belong to inactive results. Activity calls are given as the source filed them. Calls follow the shape of the dose curve; as a rule, active = well fitted inhibition curve with a large enough effect; inconclusive = small, poorly fitted or top-dose-only effect, or effect the other way; inactive = flat fitted curve, though single readings scatter. Potency is read from the fitted curve at half-maximal effect.", "data": [{"target": "Ubiquitin carboxyl-terminal hydrolase 2 (Homo sapiens) (UniProt O75604)", "sequence (O75604 whole entry, looked up)": "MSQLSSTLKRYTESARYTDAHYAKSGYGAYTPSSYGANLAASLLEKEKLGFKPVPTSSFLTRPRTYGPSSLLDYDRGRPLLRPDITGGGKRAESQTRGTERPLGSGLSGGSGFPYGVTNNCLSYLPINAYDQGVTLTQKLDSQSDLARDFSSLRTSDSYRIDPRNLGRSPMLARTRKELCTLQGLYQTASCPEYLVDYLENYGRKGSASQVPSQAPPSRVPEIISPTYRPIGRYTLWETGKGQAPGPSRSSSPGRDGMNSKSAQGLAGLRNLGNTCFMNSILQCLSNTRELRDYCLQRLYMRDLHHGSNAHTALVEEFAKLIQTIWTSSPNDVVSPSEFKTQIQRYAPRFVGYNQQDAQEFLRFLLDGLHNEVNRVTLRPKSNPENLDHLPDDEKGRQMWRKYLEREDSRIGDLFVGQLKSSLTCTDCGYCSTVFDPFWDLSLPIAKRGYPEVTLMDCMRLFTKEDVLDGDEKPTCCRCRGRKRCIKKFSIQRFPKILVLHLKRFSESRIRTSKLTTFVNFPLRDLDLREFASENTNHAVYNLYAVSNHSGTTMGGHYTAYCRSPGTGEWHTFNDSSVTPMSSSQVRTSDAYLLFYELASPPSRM", "assay": "Confirmation Assay for Inhibitors of Ubiquitin-specific Protease USP2a Using CHOP2 as the Reporter; also: nearly all actives have a fitted effect of over 55% in size;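 as to activity change, negative = inhibition: plate controls were DMSO wells for no effect and full inhibition by NEM control for full effect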", "conditions": "USP2 core, Ub-CHOP2 coupled reporter fluorescence; series mostly up to 38.3 µM; activity change, negative = inhibition: at the top concentration", "how_it_was_run": "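USP2 core (10 nM final) was preincubated with compound for 30 min at RT in Tris-HCl pH 8.0, CaCl2, beta-mercaptoethanol, CHAPS. Ub-CHOP2 and reporter substrate (25 nM final each) were added, and fluorescence (Ex 485/Em 531 nm) was read after 60 min.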", "units": {"activity change, negative = inhibition": "%"}, "values": [{"smiles": "CCOc1ccccc1C(=O)Nc1nnc(C(C)C)s1", "activity change, negative = inhibition": -2.08}, {"smiles": "O=C(c1ccc([N+](=O)[O-])cc1)N(Cc1ccc(Cl)cc1)N1C(=O)CCCC1=O", "activity change, negative = inhibition": -1.63}, {"smiles": "Nc1cc(=O)[nH]c(SCc2cccc(Cl)c2)n1", "activity change, negative = inhibition": 2.19}, {"smiles": "COC(=O)c1ccc(NC(=O)CSC2=Nc3ccccc3C3CC=NN23)cc1", "note": "(stereo not given)", "activity change, negative = inhibition": 0.248}, {"smiles": "COC(=O)C1CCN(C(=O)c2cc(-c3ccco3)nc3ccccc23)CC1", "Potency": "13.1 µM (active)"}, {"smiles": "CCCCC(OC(=O)c1cc2occc2n1C)C(=O)NCC1CCCO1", "note": "(stereo not given)", "activity change, negative = inhibition": 5.21}, {"smiles": "COc1ccc(N(C(=O)C(C)C)S(=O)(=O)c2ccc(Cl)cc2)cc1", "activity change, negative = inhibition": 0.439}, {"smiles": "CNc1sc(C(=O)c2ccc(F)cc2)c(N)c1-c1nc2ccccc2s1", "activity change, negative = inhibition": 0.605}, {"smiles": "CCOC(=O)c1c(-c2ccc(C)o2)csc1NC(=O)COC(=O)c1ccc(NC(N)=O)cc1", "activity change, negative = inhibition": -4.42}, {"smiles": "COc1ccc(CNS(=O)(=O)c2ccc(S(=O)(=O)N3CCCCC3)cc2)cc1", "activity change, negative = inhibition": -0.642}, {"smiles": "CCC/C(O)=C1\\C(=O)CC(C)(C)CC1=Nc1ccc(OC)cc1OC", "activity change, negative = inhibition": -6.51}, {"smiles": "CCn1c(CN2CCOCC2)nnc1SCC(=O)Nc1ccc(C(C)=O)cc1", "activity change, negative = inhibition": -3.3}, {"smiles": "C#CCOCCOCCOCCNc1nc(N2CCN(C(=O)CCCCCCCCCCNC(=O)Cn3cc(C[C@@H](C)O)nn3)CC2)nc(N2CCN(C(=O)CCCCCCCCCCNC(=O)[C@@H]([C@H](C)CC)n3cc(CCCCCN)nn3)CC2)n1", "Potency": "11.7 µM (active)"}, {"smiles": "OCCN(Cc1ccccc1)c1ncnc2sccc12", "activity change, negative = inhibition": 5.49}, {"smiles": "Cc1noc(/C=C/NCc2cccnc2)c1S(=O)(=O)N(C)CC(=O)N1CCc2ccccc21", "activity change, negative = inhibition": 0.283}]}]}
